Sampled rows, rich in hits. Any-hit rate of the full collection: about 1.2%.
RGS8-Gao reg: regulators of human RGS8-Galphao interaction; P09471; multiplexed bead flow cytometry, RGS8-Galphao binding; actives lie on both sides; 0.34% of 220,000 active; response (percent of control binding), % at 10 µM; in the data active means response below about 60% or above about 140%; inactive means in between;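 further: Galphao activated as the GDP aluminium fluoride complex binding bead-coupled RGS8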
Target sequence (P09471 whole entry, looked up): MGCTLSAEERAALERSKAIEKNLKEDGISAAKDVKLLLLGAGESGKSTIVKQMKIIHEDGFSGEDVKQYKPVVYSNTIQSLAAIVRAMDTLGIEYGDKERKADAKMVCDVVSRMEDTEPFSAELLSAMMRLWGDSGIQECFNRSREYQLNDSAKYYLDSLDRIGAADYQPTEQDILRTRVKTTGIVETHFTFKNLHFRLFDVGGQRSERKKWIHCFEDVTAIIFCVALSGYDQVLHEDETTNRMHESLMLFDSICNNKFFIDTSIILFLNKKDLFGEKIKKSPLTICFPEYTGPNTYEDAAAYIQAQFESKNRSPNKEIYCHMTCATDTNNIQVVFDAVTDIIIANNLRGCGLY
GSH fluor: GSH bead compound fluorescence profile; GSH beads flow cytometry, compound fluorescence 488/530 nm; hits give high values; fluorescence (KMESF) at 10 µM; 0.25% of 190,000 active; AID 1776; in the data active means fluorescence above about 89;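 further: glutathione beads carrying GST-tagged Bcl family fusion proteins plus one bare bead set; values are compound well signal with DMSO vehicle wells as background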
Avidin fluor: avidin bead compound fluorescence profile; fluorescence (KMESF) at 10 µM; Avidin beads, compound fluorescence 488/530 nm, flow cytometry; hits give high values; AID 1775; 0.38% of 220,000 active; in the data active means fluorescence above about 47
RGS16-Gao HTS: regulators of human RGS16-Galphao interaction; O15492+P09471; bead-based flow cytometry RGS16-Galphao binding, fluorescence; actives lie on both sides; binding response (% of control), % at 10 µM; 0.38% of 220,000 active;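 further: Galphao activated by GDP with aluminum fluoride before binding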
RGS7-Gao reg: human RGS7-Galphao interaction regulation. 0.35% of 220,000 active. P09471. Multiplexed bead flow cytometry, RGS7-Galphao binding; actives lie on both sides. binding response (% of control), % at 10 µM; in the data active means binding response below about 49% or above about 150%; inconclusive means no clear call, values can overlap the other calls; inactive means in between;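 further: fluorescent Galphao held in activated GDP-AlF4 state binding bead-coupled RGS7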
RGS4-Gao reg: modulates binding of RGS4 to human Galphao | 0.33% of 220,000 active | Multiplexed bead flow cytometry; actives lie on both sides | binding response (% of control), % at 10 µM; in the data active means binding response below about 49% or above about 150%; inactive means in between;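 further: fluorescent Galphao activated with aluminum fluoride binding bead-coupled RGS4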
RGS-Gao: modulates binding between human RGS4 and Galphao; shares compounds with RGS16-Gao HTS; multiplexed bead flow cytometry, RGS–Galpha-o binding; RGS4–Galpha-o binding response, % at 10 µM; 99% of 1,600 active; AID 1504;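 further: fluorescently labeled Galpha-o bound to GDP with aluminium fluoride binding biotinylated RGS beads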
Biotin-avidin: biotin-avidin bead binding disruption counter-screen. shares compounds with RGS16-Gao HTS. streptavidin beads, fluorescein-biotin binding, flow cytometry. inhibition, % at 10 µM. 1,700 tested, under 10 active;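 active means inhibition above 50%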;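 further: median green fluorescence of gated singlet beads compared with DMSO control wells; 0% = DMSO wells and 100% = complete loss of bead fluorescence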
RGS8-Gao single: RGS8-Galphao interaction regulation, single point confirmation; 3% of 1,700 active; bead-based flow cytometry RGS8-Galphao binding, fluorescence; actives lie on both sides; shares compounds with RGS16-Gao HTS; binding response (% of control), % at 10 µM; in the data active means binding response below about 72% or above about 130%; inactive means in between;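 further: Galphao activated as GDP AlF4 complex before binding bead RGS8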
RGS7-Gao confirm: confirmation of regulators of human RGS7-Galphao interaction. shares compounds with RGS16-Gao HTS. bead-based flow cytometry RGS7-Galphao binding; actives lie on both sides. response (percent of control binding), % at 10 µM. 7.8% of 1,700 active. AID 1837; in the data active means response below about 75% or above about 130%; inactive means in between;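 further: fluorescent Galphao activated with GDP and aluminum fluoride binding bead-coupled RGS7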
RGS16-Gao single: RGS16-Galphao interaction regulation, single point confirmation. 4% of 1,700 active. bead-based flow cytometry, RGS16-Galphao binding; actives lie on both sides. shares compounds with RGS16-Gao HTS. response (% of control binding), % at 10 µM. AID 1838; in the data active means response below about 74% or above about 130%; inactive means in between;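 further: Galphao activated as the GDP aluminium fluoride complex binding bead-coupled RGS16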
RGS4-Gao confirm: RGS4-Galphao interaction regulation, single point confirmation; shares compounds with RGS16-Gao HTS; RGS4-Galphao binding, multiplexed bead flow cytometry; actives lie on both sides; binding response (% of control), % at 10 µM; 4% of 1,700 active; in the data active means binding response below about 74% or above about 130%; inactive means in between
RGS19-Gao conf: RGS19-Galphao interaction regulation, single point confirmation; shares compounds with RGS16-Gao HTS; bead-based flow cytometry RGS19-Galphao binding; actives lie on both sides; response (percent of control binding), % at 10 µM; 5% of 1,700 active; AID 1841; in the data active means response below about 50% or above about 160%; inactive means in between;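 further: 100% = no compound control and 0% = blank background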
Target sequence (P09471 whole entry, looked up): as above
Target sequence (P49795 whole entry, looked up): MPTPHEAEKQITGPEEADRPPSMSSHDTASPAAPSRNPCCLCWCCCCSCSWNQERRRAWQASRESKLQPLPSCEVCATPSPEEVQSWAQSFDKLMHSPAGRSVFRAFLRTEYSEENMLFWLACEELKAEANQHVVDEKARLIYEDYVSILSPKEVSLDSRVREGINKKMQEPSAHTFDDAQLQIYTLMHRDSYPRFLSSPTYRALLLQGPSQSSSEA
The depositor's hits bear a star; [ ] = remark or other dose. Unless noted, how the calls were made is not given here.

How did O=C(OCc1ccc(Cl)cc1)c1cnccn1 do in these assays?
RGS8-Gao reg: 103.2; GSH fluor: 11; Avidin fluor: 7; RGS16-Gao HTS: 98.3; RGS7-Gao reg: 98.5; RGS4-Gao reg: 102.0

How did COC(=O)c1cc2c(ccn2-c2ccc(F)cc2)n1CC(C)C do in these assays?
RGS8-Gao reg: 103.2; GSH fluor: 10; Avidin fluor: 10; RGS16-Gao HTS: 99.5; RGS7-Gao reg: 96.7; RGS4-Gao reg: 97.0

Results for Cc1ccccc1-n1sc2cc(F)ccc2c1=O ?
RGS8-Gao reg: 37.2*; GSH fluor: 7; Avidin fluor: 2; RGS16-Gao HTS: 4.8*; RGS7-Gao reg: 103.8; RGS4-Gao reg: 89.6; RGS-Gao: 89.6*

Results for Cc1cc(C)c(-c2cc(NC(=O)CSc3n[nH]c(N)n3)n(-c3ccccc3)n2)cc1C ?
RGS8-Gao reg: 6.7*; GSH fluor: 33; Avidin fluor: -5; RGS16-Gao HTS: -38.3*; RGS7-Gao reg: -15.8*; RGS4-Gao reg: -44.3*; Biotin-avidin: -0.2; RGS8-Gao single: 100.1; RGS7-Gao confirm: 106.0; RGS16-Gao single: 102.2; RGS4-Gao confirm: 103.0; RGS19-Gao conf: 105.9

How did O=C(CSc1ccc2ccccc2n1)NCc1ccc2c(c1)OCO2 do in these assays?
RGS8-Gao reg: 14.0*; GSH fluor: 11; Avidin fluor: 0; RGS16-Gao HTS: 10.6*; RGS7-Gao reg: inconclusive; RGS4-Gao reg: 20.5*; Biotin-avidin: -3.6; RGS8-Gao single: 102.6; RGS7-Gao confirm: 106.5; RGS16-Gao single: 105.6; RGS4-Gao confirm: 102.5; RGS19-Gao conf: 101.4

How did CCC(C)NC(=O)CCC(=O)NNc1nc2ccccc2c2nc(C)nn12 (stereo not given) do in these assays?
RGS8-Gao reg: 99.2; GSH fluor: 8; Avidin fluor: 5; RGS16-Gao HTS: 100.0; RGS7-Gao reg: 95.9; RGS4-Gao reg: 97.5

How did Cc1[nH]c2ccccc2c1/C=N/Nc1ccc([N+](=O)[O-])cc1S(=O)(=O)Nc1ccc(Cl)cc1 do in these assays?
RGS8-Gao reg: 102.8; GSH fluor: 16; Avidin fluor: 24; RGS16-Gao HTS: 126.2; RGS7-Gao reg: 128.4; RGS4-Gao reg: 131.3

Results for CC(=O)Nc1cccc(NS(=O)(=O)c2ccccc2[N+](=O)[O-])c1 ?
RGS8-Gao reg: 98.2; GSH fluor: 12; Avidin fluor: 12; RGS16-Gao HTS: 108.0; RGS7-Gao reg: 95.4; RGS4-Gao reg: 97.1

Results for Nc1ccc(-c2nc3ccc(N)cc3o2)cc1 ?
RGS8-Gao reg: 47.0*; GSH fluor: 7; Avidin fluor: 0; RGS16-Gao HTS: 40.0; RGS7-Gao reg: 1.9*; RGS4-Gao reg: 50.5; RGS-Gao: 50.5*; Biotin-avidin: 0.2; RGS8-Gao single: 106.4; RGS7-Gao confirm: 105.1; RGS16-Gao single: 107.5; RGS4-Gao confirm: 103.3; RGS19-Gao conf: 105.1

Results for Nc1n[nH]c(N)c1N=Nc1ccc(Cl)cc1Cl ?
RGS8-Gao reg: 72.0; GSH fluor: 10; Avidin fluor: 0; RGS16-Gao HTS: 81.6; RGS7-Gao reg: 46.3*; RGS4-Gao reg: 52.8; RGS-Gao: 52.8*; Biotin-avidin: -0.8; RGS8-Gao single: 98.8; RGS7-Gao confirm: 98.2; RGS16-Gao single: 99.4; RGS4-Gao confirm: 100.0; RGS19-Gao conf: 87.9

What do the screens show for `CN(C)c1nc(N)nc(N(c2ccccc2)c2ccccc2)n1`?
RGS8-Gao reg: 99.9; GSH fluor: 18; Avidin fluor: 7; RGS16-Gao HTS: 98.4; RGS7-Gao reg: 100.2; RGS4-Gao reg: 101.4

What do the screens show for `CCN1CC(CNCc2cn(-c3ccc(OC)cc3)nc2-c2ccccc2Cl)CC1=O` (stereo not given)?
RGS8-Gao reg: 56.8*; GSH fluor: 16; Avidin fluor: 2; RGS16-Gao HTS: 43.2; RGS7-Gao reg: 38.9*; RGS4-Gao reg: 48.2*; Biotin-avidin: 0.1; RGS8-Gao single: 98.6; RGS7-Gao confirm: 84.1; RGS16-Gao single: 95.6; RGS4-Gao confirm: 88.5; RGS19-Gao conf: 100.0

How did CCOC(=O)c1ccc(NC(=O)c2ccccc2N(C)S(=O)(=O)c2ccccc2)cc1 do in these assays?
RGS8-Gao reg: 98.8; GSH fluor: 12; Avidin fluor: 16; RGS16-Gao HTS: 94.4; RGS7-Gao reg: 97.8; RGS4-Gao reg: 97.1

What do the screens show for `Cc1cc(NC(=O)c2ccccc2)n(C(C)(C)C)n1`?
RGS8-Gao reg: 101.3; Avidin fluor: 4; RGS16-Gao HTS: 100.3; RGS7-Gao reg: inconclusive; RGS4-Gao reg: 99.1

What do the screens show for `CC(=O)c1c(C(C)=O)c(C)n(NC(=O)c2ccc(Cl)cc2)c1C`?
RGS8-Gao reg: 107.8; GSH fluor: 21; Avidin fluor: 71*; RGS16-Gao HTS: 174.3; RGS7-Gao reg: 163.0*[activator]; RGS4-Gao reg: 193.8*[activator]; Biotin-avidin: -1.3; RGS8-Gao single: 109.4; RGS7-Gao confirm: 111.7; RGS16-Gao single: 110.2; RGS4-Gao confirm: 111.5; RGS19-Gao conf: 123.5

What do the screens show for `COc1ccccc1NC(=O)CN(c1ccc([N+](=O)[O-])cc1)S(=O)(=O)c1ccccc1`?
RGS8-Gao reg: 84.9; GSH fluor: 15; Avidin fluor: 6; RGS16-Gao HTS: 184.9*[activator]; RGS7-Gao reg: 78.8; RGS4-Gao reg: 112.9; RGS-Gao: 112.9*; Biotin-avidin: -1.7; RGS8-Gao single: 99.5; RGS7-Gao confirm: 98.0; RGS16-Gao single: 102.0; RGS4-Gao confirm: 100.5; RGS19-Gao conf: 101.6

From PubChem
